Measured values from PubChem BioAssay.

experiment: small-molecule microarray binders of probe aNog, primary screen, biochemical, biotinylated probe, 635/667 nm fluorescence (AID 1115); conditions: higher = more signal;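 note: probe is biotinylated aNog protein used at 0.15 µg/mL for 1 h at 4 C; z-score combines 667 nm fluorescence of each spot with its signal to noise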

SMILES	composite z-score
CCCCC(CC)C(O)C1C=CC2C(=O)NC(=O)C2N1Nc1ccccn1 (stereo not given)	1.19
CC(C)C[C@@H]1NC(=O)[C@@H]2C[C@H](C(=O)NCCCC[N+](C)(C)C)[C@H](c3cccc(OCCO)c3)N2C1=O	-0.198
COCCOC(=O)N1C(=O)[C@@]2(c3ccccc31)[C@H](c1ccccc1OCCO)N1[C@H](c3ccccc3)[C@H](c3ccccc3)OC(=O)[C@H]1[C@@H]2C(=O)N1CCc2cc(OC)c(OC)cc2C1	0.194
CN1C(=O)C2C=CC(C(O)COCc3ccccc3)N(Nc3ccccc3)C2C1=O (stereo not given)	1.03
[N-]=[N+]=NCc1ccccc1[C@H]1OC(c2ccc(OCCCO)cc2)=N[C@@]1(Cc1ccccc1N=[N+]=[N-])C(=O)NCCN1CCOCC1	2.06
C[N+](C)(C)CCCCNC(=O)[C@H]1C[C@H]2C(=O)NCC(=O)N2[C@H]1c1ccc(O)cc1	-0.0037
Cc1ccc(F)cc1S(=O)(=O)N[C@@H]1CCN(C(=O)c2ccc(OC(C)C)cc2)C1	-0.425
COCCOC(=O)N1C(=O)[C@@]2(c3ccccc31)[C@H](c1ccc(OCCO)cc1)N1[C@H](c3ccccc3)[C@H](c3ccccc3)OC(=O)[C@H]1[C@@H]2C(=O)NC[C@H](O)c1ccccc1	0.554
CCCCC=C[C@@H](NC(=O)CCc1ccccc1)c1ccccc1	1.11
COc1ccc([Si](C)(C)[C@@H]2[C@@H](CCO)O[C@]3(C(=O)N(Cc4ccc(N5C(=O)c6ccccc6Oc6ccccc65)cc4)c4ccccc43)[C@H]2C)cc1	-0.358
CC[C@@H]1[C@@H]2C3C(=O)N(CC)C(=O)C3CC(=O)[C@@H]2[C@H](c2ccc(C)cc2)N1S(=O)(=O)c1ccc(C)cc1 (stereo not given in full)	-0.546
COCCOC(=O)N1C(=O)[C@@]2(c3cc(C#CC4(O)CCCCCC4)ccc31)[C@H](C(=O)N1CCc3cc(OC)c(OC)cc3C1)[C@H]1C(=O)O[C@H](c3ccccc3)[C@H](c3ccccc3)N1[C@@H]2c1ccccc1OCCO	0.0158
COc1ccc(C#Cc2ccc3c(c2)[C@]2(C(=O)N3)[C@H](C(=O)O)[C@H]3C(=O)O[C@H](c4ccccc4)[C@H](c4ccccc4)N3[C@@H]2c2ccc(OCCO)cc2)cc1	0.141
COc1ccc(C#Cc2ccc3c(c2)[C@]2(C(=O)N3)[C@H](c3ccc(OCCO)cc3)N3[C@H](c4ccccc4)[C@H](c4ccccc4)OC(=O)[C@H]3[C@@H]2C(=O)N2CCN(c3ncccn3)CC2)cc1	-0.474
[N-]=[N+]=NCc1ccccc1[C@H]1OC(c2ccc(OCCCO)cc2)=N[C@@]1(Cc1ccccc1N=[N+]=[N-])C(=O)N1CCCCC1	1.76
CCCC=C(CCC)[C@@H](NS(=O)(=O)c1ccccc1)c1ccc(C(F)(F)F)cc1	-0.475
COc1cc2c(cc1OC)CN(C(=O)[C@@H]1[C@H]3C(=O)O[C@H](c4ccccc4)[C@H](c4ccccc4)N3[C@H](c3ccc(O)cc3)[C@@]13C(=O)Nc1ccc(C#CCNC(N)=O)cc13)CC2	-0.115
COc1ccc([Si](C)(C)[C@@H]2[C@@H](CCO)O[C@]3(C(=O)N(Cc4cccc(N5C(=O)COc6ccccc65)c4)c4ccccc43)[C@H]2C)cc1	-0.167

SMILES	composite z-score
C=CC[C@@]1(C(=O)NCCN2CCOCC2)N=C(c2ccc(OCCCO)cc2)O[C@@H]1c1ccccc1	1
O=C1c2ccccc2[C@](Cc2ccccc2I)(C(=O)NCC(F)(F)F)[C@H](c2ccc(CO)cc2)N1Cc1ccccc1	0.0139
COc1ccc(C(=O)Nc2ccc3c(c2)[C@]2(O[C@@H](CCO)[C@H]([Si](C)(C)c4ccc(OC)cc4)[C@H]2C)C(=O)N3Cc2ccccc2)cc1	-0.295
COC(=O)[C@@]1(Cc2ccc(OC)cc2)[C@H]2c3cc(C(=O)N(C)C)n(CCF)c3C[C@H]2CN1C(=O)c1ccccc1	1.82
COC(=O)c1c(CC[C@@H](CO)NC(=O)N[C@@H](C)Cn2cc(C3(O)CCCC3)nn2)oc(C(C)=O)c1C(=O)OC	-0.368
CC1=C2[C@@H](CCc3ccccc3)OB(O)C[C@@H]2[C@@H]2C(=O)C=CC(=O)[C@@H]2C1	-0.375
CCCNC(=O)[C@@]1(Sc2ccc(C)cc2)CC(=O)N(Cc2ccccc2)[C@@H]1c1ccc(CO)cc1I	0.225
CC(C)C(CO)N1C(=O)[C@@H]2[C@H]3C(=O)OCC=C[C@H]3OC23C=CCN(Cn2nnc4ccccc42)C(=O)[C@@H]13 (stereo not given in full)	-0.358
O=[N+]([O-])c1ccc(C[n+]2ccc(-c3ccc(CO)cc3)cc2)o1	0.327
COc1cc(C(O)C2C=CC3C(=O)N(C)C(=O)C3N2NC(=O)OC(C)(C)C)cc(OC)c1OC (stereo not given)	1.6
COc1ccc([Si](C)(C)[C@@H]2[C@@H](CC(=O)N(CCO)Cc3ccccc3)O[C@]3(C(=O)N(C)c4c(Br)cc(C)cc43)[C@H]2C)cc1	-0.406
COC(=O)[C@@]1(Cc2ccccc2)[C@H]2c3cc(C(=O)N(C)C)n(Cc4ccccn4)c3C[C@H]2CN1C(=O)c1ccccc1	0.85
O=C1NC(=O)C2C1C=CC(C(O)CCc1ccccc1)N2Nc1ccccn1 (stereo not given)	-0.279
CCOC(=O)C1=CCC(c2cccc(Cl)c2)O1 (stereo not given)	0.59
C=C(COC)C(=O)CC[C@H](OC(=O)c1ccccc1-c1ccccc1C(=O)O)c1ccc(CO)o1	-0.137
N#Cc1ccc(NN2C(C(O)c3ccco3)C=CC3C(=O)N(c4ccccc4)C(=O)C32)cc1 (stereo not given)	0.531
COC(=O)C(CC#Cc1ccc2c(c1)[C@]1(C(=O)N2)[C@H](C(=O)N2CCc3cc(OC)c(OC)cc3C2)[C@H]2C(=O)O[C@H](c3ccccc3)[C@H](c3ccccc3)N2[C@@H]1c1ccc(OCCO)cc1)C(=O)OC	-0.198
